# In PubChem BioAssay:
# Active and inactive are the calls of the source.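 Rule for the calls, unless noted: active = compound raising the membrane signal above positive-control mean plus 3 SD in both repeats, and a primary screen hit; inactive = the rest.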
# Molecular target: Short transient receptor potential channel 6 (Mus musculus) (UniProt Q61143)
# Assay: TRPC6 opening by TRPC4 activator hits – cell-based, HEK293, membrane potential dye, duplicate, selectivity assay for TRPC4 activator project, confirmation (AID 434950;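 active = membrane potential signal rise above negative control mean plus 3 SD in both duplicates, also active in the earlier TRPC4 screen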;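 for activation: 0% = buffer only wells and 100% = acetylcholine maximal-effect wells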)
# Settings: HEK293 TRPC6, membrane potential fluorescence, at 10 µM; activation: stronger effect = higher value; outcome: activation
# Sequence of Short transient receptor potential channel 6 (Mus musculus) (Q61143 whole entry, looked up): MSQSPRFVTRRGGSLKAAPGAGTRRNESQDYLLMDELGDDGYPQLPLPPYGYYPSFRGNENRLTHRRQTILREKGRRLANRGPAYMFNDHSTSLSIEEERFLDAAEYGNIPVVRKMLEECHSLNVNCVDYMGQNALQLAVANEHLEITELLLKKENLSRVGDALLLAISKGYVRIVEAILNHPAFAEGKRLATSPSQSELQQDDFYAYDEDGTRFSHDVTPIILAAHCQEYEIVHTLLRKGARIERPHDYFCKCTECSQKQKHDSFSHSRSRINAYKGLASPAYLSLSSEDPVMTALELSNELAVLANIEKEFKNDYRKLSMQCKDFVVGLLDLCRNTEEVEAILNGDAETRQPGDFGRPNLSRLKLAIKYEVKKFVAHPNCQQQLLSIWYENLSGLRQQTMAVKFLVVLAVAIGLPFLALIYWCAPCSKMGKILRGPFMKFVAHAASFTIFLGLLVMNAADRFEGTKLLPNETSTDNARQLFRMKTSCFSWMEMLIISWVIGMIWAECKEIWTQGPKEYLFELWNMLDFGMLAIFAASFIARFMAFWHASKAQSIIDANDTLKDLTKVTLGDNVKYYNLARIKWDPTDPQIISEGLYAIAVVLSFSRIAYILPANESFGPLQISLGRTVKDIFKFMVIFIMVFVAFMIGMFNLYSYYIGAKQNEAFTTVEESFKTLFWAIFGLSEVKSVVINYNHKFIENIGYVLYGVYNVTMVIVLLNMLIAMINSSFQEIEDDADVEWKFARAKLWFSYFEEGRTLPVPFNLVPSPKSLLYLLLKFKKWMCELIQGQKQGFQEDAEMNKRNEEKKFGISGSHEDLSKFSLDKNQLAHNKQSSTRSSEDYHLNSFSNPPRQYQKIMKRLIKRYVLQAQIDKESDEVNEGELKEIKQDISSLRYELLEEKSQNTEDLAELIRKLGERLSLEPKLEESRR
Compound,activation,outcome
COc1ccc(-c2nn(-c3ccccc3C)cc2CNCc2cccnc2)cc1F,33% (active),
CN(C)C(CNC(=O)c1cccc(S(=O)(=O)N(C)C)c1)c1ccccc1 (configuration not stated),39.5% (active),
Nc1c(C(=O)c2ccccc2)sc2nsc(SCCN3CCCC3)c12,410% (active),
CC1CC(C)CN(CCCNC(=O)c2ccc3c(c2)N(Cc2ccccc2)C(=O)c2ccccc2S3=O)C1 (configuration not stated),,inactive
CN(C)c1ccc(C(CNC(=O)Cc2cccc3ccccc23)N(C)C)cc1 (configuration not stated),,inactive
Cc1csc2c(N3CCN(C(=S)Nc4ccc(C(F)(F)F)cc4)CC3)ncnc12,,inactive
O=S(=O)(NCCc1csc(-c2ccccc2)n1)c1cccnc1,59% (active),
COc1ccc(-c2nc(CSCC(=O)NC3CCN(Cc4ccccc4)CC3)c(C)o2)cc1OC,99.5% (active),
NC(N)=NN=C1CCCCCCCCCCC1,32.5% (active),
CCn1c(CN2CCN(Cc3ccc(C)cc3)C(CCO)C2)nc2ccccc21 (configuration not stated),61.5% (active),
COc1ccc(C(CNc2nc(-c3cccnc3)nc3ccccc23)N(C)C)cc1 (configuration not stated),,inactive
Cc1ccc(Cn2c(SCCN3CCCCC3)nc3c2c(=O)n(C)c(=O)n3C)cc1,,inactive
COc1ccc(C(CNC(=O)CCOc2ccccc2)N(C)C)cc1 (configuration not stated),45% (active),
CCOC(=O)C1(CCOc2ccccc2)CCN(Cc2cc(OC)ccc2OC)CC1,118% (active),
Cc1cccc(NC(=S)NCC(c2ccccc2)N(C)C)c1 (configuration not stated),39.5% (active),
CC(C)n1cnc2c(N(C)c3ccccc3)nc(N(CCN(C)C)Cc3ccccc3)nc21,31% (active),
CC(CN1CCCC(C(N)=O)C1)c1ccccc1 (configuration not stated),30.5% (active),
O=c1c(Cc2ccc(F)cc2)c(O)ccn1CCc1cnc[nH]1,,inactive
Cc1c(Cl)cccc1NC(=S)NCC(c1cccnc1)N(C)C (configuration not stated),47.5% (active),
COc1ccc(C(CNC(=O)c2ccc3c(c2)OCCO3)N(C)C)cc1 (configuration not stated),49% (active),
O=C(NC1CCCN(Cc2ccc(Cl)cc2)C1)C1CCC1 (configuration not stated),47.5% (active),
CN(C)c1ccc(-c2sc(Nc3ccccc3)n[n+]2-c2ccc(F)cc2)cc1,45% (active),

# Molecular target: Short transient receptor potential channel 6 (Mus musculus) (UniProt Q61143)
# Assay: positive modulators of mouse TRPC6 channel – HEK293 cells, membrane potential dye, duplicate, selectivity assay for TRPC4 potentiator project, confirmation (AID 434952)
# Settings: HEK293 TRPC6, membrane potential dye fluorescence, at 10 µM, maximal acetylcholine added after compound; stronger effect = higher value
row,Compound,outcome
1,CCCCN(CC)CCNC(=O)Cn1cc2c(n1)-c1c(oc(C(=O)N3CCCC3)c1C)CC2,inactive
2,Cc1ccc(NC(=S)NC2CC3CCC(C2)N3Cc2ccco2)c(C)c1 (configuration not stated),inactive
3,COc1ccc(N2CCN(Cc3nc4ccccc4n3C)CC2)cc1,inactive
4,CCC(=O)NC(C)C(c1cccs1)N1CCN(c2ccccc2)CC1 (configuration not stated),inactive
5,CC(=O)n1cc([C@H]2C=C(C(=O)NCc3ccccc3)O[C@@H](OCc3ccc(CO)cc3)C2)c2ccccc21,inactive
6,CCN1CCCC1CNC(=O)c1cc2c(OC)cccc2[nH]1 (configuration not stated),inactive
7,COc1ccc(F)cc1CN1CCN(C(=O)CCC(=O)Nc2nnc(C(C)C)s2)CC1,inactive
8,CN(CCOc1ccc(Br)cc1)CC(O)c1ccccc1 (configuration not stated),inactive
9,CCN1CCN(c2c(Cl)cccc2NC(=O)c2ccc([N+](=O)[O-])cc2)CC1,inactive
10,CCn1c(=O)c(C(=O)NNC(=O)c2ccccc2F)c(O)c2ccccc21,inactive
11,CN1C(CC(=O)Nc2ccc(Br)cc2)c2ccccc2CC1(C)C (configuration not stated),inactive
12,COc1ccc(C(CNCC(O)COc2c(C)ccc(C)c2C)N(C)C)cc1 (configuration not stated),inactive
13,COc1ccc(C(CNC(=O)C(Cc2ccccc2)NC(N)=O)N(C)C)cc1 (configuration not stated),inactive
14,CCCN(CCC)CCNC(=O)CCC(=O)Nc1ccc2nc(N3CCOCC3)cc(C)c2c1,inactive
15,Fc1ccc(NC(=S)NCCc2ccccn2)cc1,inactive
16,Cc1noc(C)c1CCC(=O)NC1CCCN(Cc2ccc(CC(C)C)cc2)C1 (configuration not stated),inactive
17,COc1ccc(C(CCNCc2ccc(N(C)C)cc2)c2ccccc2)cc1 (configuration not stated),inactive
18,COc1ccc(-c2nn(-c3ccccc3C)cc2CNCc2cccnc2)cc1F,inactive
19,CN(C)C(CNC(=O)c1cccc(S(=O)(=O)N(C)C)c1)c1ccccc1 (configuration not stated),inactive
20,Nc1c(C(=O)c2ccccc2)sc2nsc(SCCN3CCCC3)c12,inactive
21,CC1CC(C)CN(CCCNC(=O)c2ccc3c(c2)N(Cc2ccccc2)C(=O)c2ccccc2S3=O)C1 (configuration not stated),inactive
22,CN(C)c1ccc(C(CNC(=O)Cc2cccc3ccccc23)N(C)C)cc1 (configuration not stated),inactive
23,Cc1csc2c(N3CCN(C(=S)Nc4ccc(C(F)(F)F)cc4)CC3)ncnc12,inactive
24,O=S(=O)(NCCc1csc(-c2ccccc2)n1)c1cccnc1,inactive
25,COc1ccc(-c2nc(CSCC(=O)NC3CCN(Cc4ccccc4)CC3)c(C)o2)cc1OC,inactive
